Molecules are shown by their SMILES. Compounds without any hit were thinned out: in the full panel of roughly 83,000, 20% have a hit.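 Each cell line was grown in a 96-well plate and treated with one concentration of compound for 48 hours. Values below 10 were considered active.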 Values without a mark were called inactive. The source made the active and inactive calls.

Common to all, as to test: NCI-60 one-dose screen, 48 h (100 = growth as untreated, 0 = no growth, -100 = all killed)
Assay [1] concerns HCT-15 colon. The following applies: 10 µM unless noted.
The subject of assay [2] is HT29 colon. The conditions noted are these: 10 µM unless noted.
The subject of assay [3] is SNB-19 CNS. The following applies: 10 µM unless noted.
The test system of assay [4] is U251 CNS. The following applies: 10 µM unless noted.
For assay [5], the system named is PC-3 prostate. The conditions noted are these: 10 µM unless noted.
In assay [6] the test system is SK-MEL-5 melanoma. The conditions noted are these: 10 µM unless noted.
Assay [7] concerns UACC-62 melanoma. The conditions noted are these: 10 µM unless noted.
Assay [8] deals with LOX IMVI melanoma. The conditions noted are these: 10 µM unless noted.
Assay [9] relates to SK-MEL-28 melanoma. The conditions noted are these: 10 µM unless noted.
Assay [10] has as its system SK-MEL-2 melanoma. The conditions noted are these: 10 µM unless noted.
The subject of assay [11] is EKVX NSCLC. The conditions noted are these: 10 µM unless noted.
The test system of assay [12] is SN12C renal. The following applies: 10 µM unless noted.
Assay [13] concerns UO-31 renal. The conditions noted are these: 10 µM unless noted.
The test system of assay [14] is TK-10 renal. The following applies: 10 µM unless noted.
For assay [15], the system named is ACHN renal. The conditions noted are these: 10 µM unless noted.
Assay [16] deals with A498 renal. The conditions noted are these: 10 µM.
Assay [17] relates to HL-60(TB) leukemia. The conditions noted are these: 10 µM unless noted.
Assay [18] relates to CCRF-CEM leukemia. The conditions noted are these: 10 µM unless noted.
Assay [19] has as its system CAKI-1 renal. The conditions noted are these: 10 µM unless noted.
In assay [20] the test system is SNB-75 CNS. The following applies: 10 µM unless noted.

Consider `CC[C@H](C)[C@H](NC(=O)[C@H]1CCCCN1C)C(=O)N(C)[C@H](CC(=O)c1nc(C(=O)N[C@@H](Cc2ccccc2)C[C@H](C)C(=O)O)cs1)C(C)C`, for which the growth was 99.2% in assay [1]; 78% in assay [2]; 55.5% in assay [3]; 45.9% in assay [4]; 78.3% in assay [5]; 56.1% in [6]. The growth in assay [7] was 32.2%; in assay [8], 47.2%; in assay [9], 81.3%; in assay [10], 37.8%; in assay [11] it was 91.5%; in assay [12] it was 83.8%. Moreover, the growth is 88.6% in assay [13]; 97.2% in [14]; 109% in assay [15]; 73.4% in assay [16]; -7.69% (active) in [17]; 21.2% in [18].

On to `O=C(O)C(Cl)(Cl)C(F)(F)F`, for which the growth is 104% in assay [1]; 103% in assay [2]; 105% in assay [3]; 108% in assay [4]; 102% in assay [5]; 103% in [6]. Further, the growth in [7] was 105%; in assay [8], 106%; in assay [9], 110%; in assay [10] it was 105%; in assay [11], 105%; in assay [12] it was 104%. Further, the growth in [13] is 93.5%; in assay [14] it was 98.3%; in [15] it was 107%; in assay [19] it was 95%; in assay [16], 95.1%; in assay [17], 110%. In assay [18], the growth is 100%.

As for `Fc1cccc(NCOOC2(OOCNc3cccc(F)c3)CCCCC2)c1`, the growth in [1] was 99.2%; in [2] it was 96%; in [3], 96.2%; in assay [4], 102%; in assay [5], 88.9%; in assay [6], 95.2%. For the same molecule, the growth in [7] is 104%; in assay [8], -68.9% (active); in [9], 109%; in assay [10], 91.7%; in assay [11] it was 93.8%; in [12] it was 103%. The growth in [13] is -58.2% (active); in [14], 90.8%; in assay [15] it was 95%; in assay [19], 52.3%; in [16], 92.4%; in assay [17] it was 88.3%. Further, the growth in assay [18] was 84.1%.

With `CCOC(=O)C(Cc1ccc(N(CCCl)CCCl)cc1)NC(=O)C(CC(C)C)NC(C)=O` (centres undefined), the growth is 35% in [1]; 8.7% (active) in [2]; 57.6% in [3]; 25.5% in [4]; 60.9% in [5]; 60.8% in assay [6]. For the same molecule, the growth in assay [7] was 13.1%; in assay [8], -15.6% (active); in assay [9], 6.21% (active); in [10], -2.13% (active); in [11], 114%; in assay [12], 25.4%. Moreover, the growth in assay [13] is -48.7% (active); in [14] it was 21.3%; in assay [15] it was 8.89% (active); in assay [19] it was -20.7% (active); in [16], 86.5%; in [17], 13.1%. The growth in assay [18] is 12.3%.

As to `CCCCCCCC[n+]1ccc2ccccc2c1`, the growth in [1] is 99.7%; in [2] it was 42.4%; in [3], 53.8%; in assay [4] it was 66%; in assay [5] it was 35%; in [6], -19.4% (active). For the same molecule, the growth in [7] is 25.5%; in [8], 63.6%; in assay [9], 61.2%; in assay [10] it was 24.5%; in assay [11], 75.3%; in assay [12], 48.3%. The growth is 71% in assay [13]; 62.9% in assay [14]; 94.8% in assay [15]; 93.1% in [16]; 43.3% in assay [18].

As for `C/C1=C/C(=O)O[C@@H]2C[C@@H](CC[C@H](C)/C=C\C=C\CC1)O[C@@](O)([C@@H]1CSC(=O)N1CO)C2`, the growth in assay [1] is 46.6%; in assay [2], 8.8% (active); in assay [20] it was -41.5% (active); in assay [4], 5.44% (active); in [6], 29.5%; in [7], 29.2%. Moreover, the growth was 7.38% (active) in [8]; -31.7% (active) in assay [9]; 6.56% (active) in assay [11]; 47.8% in assay [12]; -83.5% (active) in assay [13]; 10.6% in assay [15]. Also, the growth in assay [19] was -48.3% (active); in assay [16], -46.2% (active); in assay [17] it was 28.2%; in [18], 11.1%.

In the case of `NC(=O)C(Br)c1ccccc1` (centres undefined), the growth in [1] was 58%; in assay [2], 86.2%; in assay [3], 90.6%; in [4], 86.8%; in assay [5], 94.3%; in assay [6], 82.9%. The growth was 88% in assay [7]; 56.8% in assay [8]; 97.2% in [9]; 83.9% in [10]; 109% in assay [11]; 88.7% in assay [12]. Further, the growth was 102% in assay [13]; 91.2% in assay [14]; 87.2% in [15]; -46% (active) in assay [19]; 87.4% in [16]; 60.6% in [18].

Turning to `C=CCCCCCCCCC(=O)[O-].C=CCCCCCCCCC(=O)[O-].[Zn+2]`, the growth in assay [1] was 101%; in assay [2], 105%; in assay [20], 103%; in assay [4], 89%; in [5], 85.7%; in [6], 113%. The growth was 99.4% in assay [7]; 90.5% in assay [8]; 104% in [9]; 111% in [10]; 98.7% in assay [11]; 101% in assay [12]. Also, the growth in assay [14] was 115%; in assay [15], 101%; in [19] it was 90%; in [16], 92.7%; in assay [17] it was 95.1%; in [18], 104%.

The values above are taken from PubChem BioAssay (NCI).
